The target of test [1] is Glucocorticoid receptor (Homo sapiens) (UniProt P04150). Kind of test: GR-GFP Redistribution (AID 450;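 active = compounds whose dose series gives a full or clear partial fitted curve of increased nuclear translocation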; note: potency is the fitted concentration of half-maximal effect). To be noted: U2OS GR-GFP nuclear translocation, laser cytometry, 2 h.
For test [2] the target is unchanged. Kind of test: GR-EFC Redistribution (AID 451; calls by dose curve; note: potency is the fitted concentration of half-maximal effect). The following applies: CHO-K1 GR-EFC translocation, beta-gal luminescence, 2 h. The method in brief:
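Translocation of GR-ED fusion to nuclear EA restores b-gal, read by luminescence after 1 h room-temperature detection. Engineered CHO-K1 biosensor cells, 1,000/well, exposed 2 h at 37 C to titrations up to 46 uM final.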

The target in test [3] is DNA dC->dU-editing enzyme APOBEC-3G (Homo sapiens) (UniProt Q9HC16). In words: qHTS for inhibitors of Vif-A3G interactions: Validation (AID 588379). To be noted: Vif-A3G protein interaction assay; series mostly up to 46.1 µM. An outline of the steps:
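Yellow fluorescence (Ex 488, Em 500-530) of Vif-coexpressing HeLa A3G-eYFP cells, scanned by Acumen cytometer, reports blocked A3G degradation. Cells plated at 700/well overnight at 37 deg C before compound addition, then a further overnight compound incubation at 37 deg C.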
On the technique in general: In qHTS, concentration-response curves come from the screen itself.

For test [4], the system named is Zika virus NS2B-NS3 protease. Kind of test: Primary screen GU AMC qHTS for Zika virus inhibitors (AID 1347154). Note: nearly all actives have a fitted effect of over 70% in size. Note: potency is the fitted concentration of half-maximal effect. To be noted: Zika NS2B-NS3 unlinked protease, AMC fluorogenic substrate; series mostly up to 54.1 µM. An outline of the steps: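 Fluorogenic AMC-substrate cleavage by noncovalent NS2B-NS3 protease complex (25 nM, pH 8.0 Tris buffer with Tween 20) followed for 15 minutes at room temperature (~20% conversion). Percent inhibition from ex340/em450 signal change, fitted by 4-parameter Hill equation.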

The structures appear in SMILES notation. Where “and” joins values, the source holds several entries; their conditions need not be identical. Equal entries are not always repeated. A number with no mark means an inactive call. Inconclusive results are not listed. Calls of active or inactive are those of the source. Unless noted, calls come from the whole dose curve; as a rule, active = well fitted inhibition curve with a large enough effect; inconclusive = small, poorly fitted or top-dose-only effect; inactive = flat fitted curve, though single readings scatter.

Chain of Glucocorticoid receptor (Homo sapiens) (P04150 whole entry, looked up): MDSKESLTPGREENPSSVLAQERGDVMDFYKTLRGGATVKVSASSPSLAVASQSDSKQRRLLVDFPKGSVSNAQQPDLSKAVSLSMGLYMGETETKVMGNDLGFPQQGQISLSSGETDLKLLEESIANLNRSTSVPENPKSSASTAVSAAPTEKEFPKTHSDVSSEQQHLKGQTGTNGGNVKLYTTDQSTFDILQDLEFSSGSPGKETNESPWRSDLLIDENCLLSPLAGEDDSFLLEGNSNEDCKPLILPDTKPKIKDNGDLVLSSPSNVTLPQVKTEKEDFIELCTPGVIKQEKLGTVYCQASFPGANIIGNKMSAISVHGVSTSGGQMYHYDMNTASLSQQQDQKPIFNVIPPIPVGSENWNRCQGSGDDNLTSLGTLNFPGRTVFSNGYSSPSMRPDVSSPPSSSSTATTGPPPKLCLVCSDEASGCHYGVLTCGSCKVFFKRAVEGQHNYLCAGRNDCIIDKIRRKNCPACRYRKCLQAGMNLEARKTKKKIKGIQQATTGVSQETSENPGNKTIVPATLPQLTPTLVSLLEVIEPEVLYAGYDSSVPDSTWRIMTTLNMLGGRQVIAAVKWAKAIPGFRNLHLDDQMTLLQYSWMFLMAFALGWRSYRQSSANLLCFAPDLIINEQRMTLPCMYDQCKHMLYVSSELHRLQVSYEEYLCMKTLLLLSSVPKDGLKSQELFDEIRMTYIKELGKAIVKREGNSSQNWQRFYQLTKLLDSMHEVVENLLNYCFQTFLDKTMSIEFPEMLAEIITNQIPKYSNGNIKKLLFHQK
Chain of DNA dC->dU-editing enzyme APOBEC-3G (Homo sapiens) (Q9HC16 whole entry, looked up): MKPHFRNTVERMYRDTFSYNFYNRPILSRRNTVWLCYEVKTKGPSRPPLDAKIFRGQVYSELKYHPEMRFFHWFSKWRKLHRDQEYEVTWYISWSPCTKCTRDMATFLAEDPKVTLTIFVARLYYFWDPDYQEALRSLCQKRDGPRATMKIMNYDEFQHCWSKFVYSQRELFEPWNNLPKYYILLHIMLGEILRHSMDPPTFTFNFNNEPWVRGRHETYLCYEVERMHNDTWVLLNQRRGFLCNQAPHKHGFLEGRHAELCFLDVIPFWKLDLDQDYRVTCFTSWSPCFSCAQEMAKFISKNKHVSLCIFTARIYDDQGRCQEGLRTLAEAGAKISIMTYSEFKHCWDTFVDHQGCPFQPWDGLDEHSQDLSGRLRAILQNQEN

On to `CCCCN1CCC[C@@H]1CNC(=O)c1cc(C#N)c2ccccc2c1OC`, for which the Potency in test [1] and in test [2] was over 46 µM each time. Besides, the Potency result in test [3] and in test [4] was “inactive” each time.
`O=C(c1ccc(F)cc1)C1CCN(CCCCc2ccccc2)CC1`: the Potency in test [1] and in test [2] was over 46 µM throughout. In addition, the Potency entry in test [3] and in test [4] was “inactive” each time.
As for `COc1ccccc1N1CCN(C[C@@H]2CN3C(=O)N(C)c4ccccc4C3=N2)CC1`, the Potency in test [1] and in test [2] was over 46 µM in each case. In addition, the Potency entry in test [3] and in test [4] was “inactive” throughout.
As to `NCCCCNS(=O)(=O)c1ccc2c(Cl)cccc2c1`, the Potency in test [1] and in test [2] was over 46 µM in each case. For the same molecule, the Potency entry in test [3] and in test [4] was “inactive” in each case.
As to `COc1cc(OC)c2cc(-c3ccncc3)cnc2c1`, the Potency in test [1] is over 46 µM; in test [2] it was over 46 µM; in test [4], 21.2 µM (active). Moreover, the Potency result in test [3] was “inactive”.
`Cc1c(C2CCN(CCc3ccccc3)CC2)noc1-c1ccc(Cl)cc1`: the Potency in test [1] and in test [2] was over 46 µM each time. The Potency entry in test [3] and in test [4] was “inactive” in each case.
Regarding `CCC(C)(C)N=C(NC#N)Nc1cccnc1`, the Potency in test [1] and in test [2] was over 46 µM each time. Also, the Potency entry in test [4] is “inactive”.
On to `C[N+](C)(C)CCCCCNCC12CC3CC(CC(C3)C1)C2`, for which the Potency in test [2] is over 46 µM. The Potency entry in test [3] and in test [4] was “inactive” throughout.
Consider `Cc1ccccc1N=C(N)Nc1ccccc1C`, for which the Potency in test [2] is over 46 µM. The Potency entry in test [3] and in test [4] was “inactive” each time.
In the case of `N[C@@H](Cc1cc(CP(=O)(O)O)cc(-c2ccccc2Cl)c1)C(=O)O`, the Potency in test [1] and in test [2] was over 46 µM each time. Also, the Potency entry in test [3] and in test [4] was “inactive” each time.
Turning to `OC[C@@H]1O[C@@H](n2cnc3c(NC4CCCC4)ncnc32)[C@H](O)[C@H]1O`, the Potency in test [1] and in test [2] was over 46 µM throughout. Besides, the Potency entry in test [3] and in test [4] was “inactive” throughout.
For `C[C@@]1(C(=O)O)NCCc2cc(O)c(O)cc21`, the values for the Potency in test [1], in test [2] and in test [4] were over 46 µM, over 46 µM and 11.9 µM (active), respectively. Besides, the Potency entry in test [3] was “inactive”.
As to `OC[C@H]1NC[C@@H](O)[C@@H](O)[C@H]1O`, the Potency in test [1] and in test [2] was over 46 µM each time. The Potency entry in test [3] and in test [4] was “inactive” each time.
`Cc1ccc(C(=O)Cn2c3c(sc2=N)CCCC3)cc1`: the Potency in test [1] and in test [2] was over 46 µM throughout. In addition, the Potency result in test [3] and in test [4] was “inactive” throughout.
As to `N[C@@H](C(=O)O)c1cc(O)ccc1Cl`, the Potency in test [1] and in test [2] was over 46 µM each time. In addition, the Potency result in test [3] and in test [4] was “inactive” in each case.
Turning to `CCCCCCCCC(=O)NCc1cc(OC)c(O)cc1I`, the Potency in test [1] and in test [2] was over 46 µM in each case. The Potency entry in test [3] and in test [4] was “inactive” throughout.
In the case of `Cc1c[nH]c(=O)n(CCCN2CCN(c3ccccc3OCC(F)(F)F)CC2)c1=O`, the Potency in test [1] and in test [2] was over 46 µM in each case. Besides, the Potency result in test [3] and in test [4] was “inactive” throughout.
With `N[C@@H](C(=O)O)c1ccc(C(=O)O)c(O)c1`, the Potency in test [1] is over 46 µM; in test [2], over 46 µM; in test [4] it was 23.8 µM (active). Moreover, in test [3], the Potency entry was “inactive”.
`CCCCCCCC/C=C\CCCCCCCC(N)=O`: the Potency in test [1] and in test [2] was over 46 µM each time. Moreover, the Potency result in test [3] and in test [4] was “inactive” each time.
As to `N[C@H](C(=O)O)[C@H](OCc1ccccc1)C(=O)O`, the Potency in test [1] and in test [2] was over 46 µM throughout. Moreover, the Potency result in test [3] and in test [4] was “inactive” each time.
Take `COc1ccc([N+](=O)[O-])c2c1CCN2C(=O)CC[C@H](N)C(=O)O`: the figures for the Potency in test [1] and in test [2] were 4.81 µM (active) and over 46 µM, respectively. In addition, the Potency result in test [3] and in test [4] was “inactive” throughout.
As to `Clc1cccc(C=NC=Nc2cccc(Cl)c2)c1`, the Potency in test [1] and in test [2] was over 46 µM each time. Besides, the Potency result in test [3] and in test [4] was “inactive” each time.
`OC[C@H]1O[C@H](n2cnc3c(NC4CCCC4)nc(Cl)nc32)[C@@H](O)[C@@H]1O`: the Potency in test [1] and in test [2] was over 46 µM throughout. Also, the Potency entry in test [3] and in test [4] was “inactive” each time.
For the molecule `CC(=O)[C@H]1CC[C@H]2C3CC=C4C[C@@H](O)CC[C@]4(C)C3CC[C@]12C` (some centres not stated), in test [4], the Potency result was “inactive”.
For `c1cc2c3c(c1)c1c(n3CCNC2)CCCC1`, the Potency in test [1] and in test [2] was over 46 µM throughout. The Potency entry in test [3] and in test [4] was “inactive” in each case.
As to `COc1ccc2cc(C(C)C(=O)O)ccc2c1` (configuration not stated), in test [4], the Potency entry is “inactive”.
Consider `CCCCCCCC/C=C\CCCCCCCC(=O)N[C@@H](CO)Cc1ccc(O)cc1`, for which the Potency in test [1] and in test [2] was over 46 µM in each case. Moreover, the Potency entry in test [3] and in test [4] was “inactive” each time.
For the molecule `CCCCCCCCCCCCCCCCCCc1ccc(C(=O)/C=C\C(=O)O)cc1`, the Potency in test [1] and in test [2] was over 46 µM throughout. Besides, the Potency result in test [3] and in test [4] was “inactive” in each case.
For the molecule `C[C@@]12CC[C@@H]3c4ccc(O)cc4C[C@H](CCCCCCCCCS(=O)CCCC(F)(F)C(F)(F)F)[C@H]3[C@@H]1CC[C@@H]2O` (some centres not stated), the Potency in test [1] and in test [2] was over 46 µM each time. The Potency result in test [3] and in test [4] was “inactive” each time.
Regarding `N[C@H](C(=O)O)[C@@H]1[C@@H](C(=O)O)C1(F)F`, the Potency in test [2] is over 46 µM. The Potency entry in test [4] is “inactive”.
For `CCCCCS(=O)(=O)CCCCCCCCCCn1c(-c2ccc(O)cc2)c(C)c2cc(O)ccc21`, the Potency result in test [4] is “inactive”.
In the case of `COc1cc(-c2ccc(N=Nc3ccc4c(S(=O)(=O)O)cc(S(=O)(=O)O)c(N)c4c3O)c(OC)c2)ccc1N=Nc1ccc2c(S(=O)(=O)O)cc(S(=O)(=O)O)c(N)c2c1O`, the Potency in test [1] was > 20.6 µM and > 46 µM; in test [2] it was > 20.6 µM and > 46 µM. The Potency entry in test [3] is “inactive”.
For `CC(C)Oc1ccc2c(=O)c3cc(C(=O)O)ccc3oc2c1`, the Potency in test [1] and in test [2] was over 46 µM each time. The Potency result in test [3] and in test [4] was “inactive” each time.
Turning to `CCN(CC)CCCCC1CCN(CC(=O)N2c3ccccc3C(=O)Nc3cccnc32)CC1`, in test [4], the Potency entry was “inactive”.
Take `O=C(/C=C\c1ccc(O)c(O)c1)O[C@@H](Cc1ccc(O)c(O)c1)C(=O)O`: the Potency in test [1] is over 46 µM; in test [2], over 46 µM; in test [4] it was 4.74 µM (active). The Potency entry in test [3] was “inactive”.
As to `CCCCCN=c1ccn(Cc2ccccc2)c2ccccc12`, the Potency in test [1] and in test [2] was over 46 µM each time. Further, the Potency result in test [3] and in test [4] was “inactive” each time.
As to `Cc1c(C(=O)NN2CCCCC2)nn(-c2ccc(Cl)cc2Cl)c1-c1ccc(I)cc1`, in test [4], the Potency result is “inactive”.
Consider `CC(C)Oc1cccc(-n2c(CCc3c[nH]c4ccc(Br)cc34)nc3ccccc3c2=O)c1`, for which the Potency in test [1] and in test [2] was over 46 µM each time. Moreover, the Potency result in test [3] and in test [4] was “inactive” throughout.
As for `CC(C)N=C(N)N=C(N)Nc1ccc(Cl)cc1`, the Potency result in test [4] was “inactive”.
On to `CNc1ncnc2c1ncn2[C@H]1C[C@H](OP(=O)(O)O)[C@H](COP(=O)(O)O)O1`, for which the Potency in test [1] and in test [2] was over 46 µM throughout. For the same molecule, the Potency result in test [3] and in test [4] was “inactive” throughout.
In the case of `COc1ccccc1CC(=N)N1C[C@@H]2C(=O)CCC(c3ccccc3)(c3ccccc3)[C@@H]2C1`, the Potency in test [1] and in test [2] was over 46 µM each time. Also, the Potency result in test [3] and in test [4] was “inactive” throughout.
As to `COc1cc2c(cc1OC)-c1cc3nc4ccccc4nc3n1C(C)(C)C2`, the Potency in test [1] and in test [2] was over 46 µM each time. The Potency entry in test [3] and in test [4] was “inactive” in each case.
`COc1ccccc1N1CCN(C[C@@H](C(=O)NC(C)(C)C)c2ccccc2)CC1`: the Potency in test [1] and in test [2] was over 46 µM throughout. Moreover, the Potency result in test [3] and in test [4] was “inactive” in each case.
Take `C[C@@H]1CNCCN1S(=O)(=O)c1cccc2cnccc12`: the Potency in test [1] and in test [2] was over 46 µM in each case. In addition, the Potency result in test [3] and in test [4] was “inactive” in each case.

Source of the values: PubChem BioAssay (NCATS).
